The values that follow come from PubChem BioAssay (NCATS).

Results filed as inconclusive are left out. Calls of active or inactive are those of the source. Calls come from the whole dose curve; as a rule, active = well fitted cell-killing curve with a large enough effect; inconclusive = small, poorly fitted or top-dose-only effect, or effect the other way; inactive = no such curve, though single readings can be large or run the other way.
Potency is the fitted concentration of half-maximal effect.

This assay is described as follows: Quantitative High-Throughput drug screen in 47 multiple myeloma cell lines against the NCATS MIPE library collection: U266_ATCC cell viability assay (AID 1919864). Note: nearly all actives have a fitted effect of over 35% in size. As to conditions: U266 myeloma viability, CellTiter-Glo ATP luminescence, 48 h; series mostly up to 45.8 µM. The source says: PI: Beverly A. Mock Ph.D.
Laboratory of Cancer Biology and Genetics,
Center for Cancer Research, National Cancer Institute,
National Institute of Health, Bethesda, Maryland
Drug resistance and disease progression are common in multiple myeloma (MM) patients, underscoring the need for new therapeutic combinations. […] We hypothesized that effective combinations would reduce MYC expression and enhance p16 activity. […] These preclinical data identify potentially useful drug combinations for evaluation in drug-resistant MM and reveal potential mechanisms of combined drug sensitivity.
Described herein is the primary MIPE qHTS used to cherrypick compounds. Validated compounds were then further tested for potential synergistic activiy.
[1] Peat TJ, Gaikwad SM, Dubois W, Gyabaah-Kessie N, Zhang S, Gorjifard S, Phyo Z, Andres M, Hughitt VK, Simpson RM, Miller MA, Girvin AT, Taylor A, Williams D, D'Antonio N, Zhang Y, Rajagopalan A, Flietner E, Wilson K, Zhang X, Shinn P, Klumpp-Thomas C, McKnight C, Itkin Z, Chen L, Kazandijian D, Zhang J, Michalowski AM, Simmons JK, Keats J, Thomas CJ, Mock BA. Drug combinations identified by high-throughput screening promote cell cycle transition and upregulate Smad pathways in myeloma. Cancer Lett. 2023 Aug 1;568:216284. doi: 10.1016/j.canlet.2023.216284. Epub 2023 Jun 24. PMID: 37356470; PMCID: PMC10408729.
SEQUENCE No. (e.g., 1, 2, 3, etc.); […] (e.g., Cells, Incubation, Reagent, etc.); VALUE and DESCRIPTION.
1; Cells; 5 uL; white, solid bottom 1536-well Greiner assay plate.
2; Compounds; 23 nL; Kalypsis pin tool (Wako USA) equipped with a 1536-well pin head to transfer to the assay plates.
3; Incubation; 48 hours; 37C incubation.
4; Reagent;5uL; CellTiter Glo (Promega).
5; Detector; 425V; Luminescence; Viewlux PerkinElmer.
NOTES (numbers refer to Sequence numbers above)
1. The cell-based screening methods employed in this study were like those previously published. Briefly, the corresponding myeloma cell lines were screened in 1,536-well plates with 500 cells, 5-uL per well for inhibition of cell viability (assessed by measuring ATP levels with CellTiterGlo).
2. NCATS MIPE 4.0 library of approved and investigational drugs were added using the Kalypsis pin tool. Wells treated with DMSO only for 100% viability and media only for 0% viability were used as controls.
3. The assay plates were covered and incubated for 48 hours in a 37C, 5% CO2 incubator with controlled humidity.
4. After 48 hours, CellTilter-GloTM luminescent substrate mix (Promega) reagent was added to the assay plate and plates we incubated for 5 min at room temperature.
5. Signal was measured as median relative luminescence units on a ViewLux (PerkinElmer) multiplate reader.
[1] Heske CM, Davis MI, Baumgart JT, Wilson K, Gormally MV, Chen L, Zhang X, Ceribelli M, Duveau DY, Guha R, Ferrer M, Arnaldez FI, Ji J, Tran HL, Zhang Y, Mendoza A, Helman LJ, Thomas CJ. Matrix Screen Identifies Synergistic Combination of PARP Inhibitors and Nicotinamide Phosphoribosyltransferase (NAMPT) Inhibitors in Ewing Sarcoma. Clin Cancer Res. 2017 Dec 1;23(23):7301-7311. doi: 10.1158/1078-0432.CCR-17-1121. Epub 2017 Sep 12. PMID: 28899971; PMCID: PMC6636827.
Consider `CCNC(=O)Nc1ccc(-c2nc3c(c(N4CCOC[C@H]4C)n2)CCN(C2COC2)C3)cc1`, for which the Potency is 6.62 µM (active).
As to `OCCNC1CCCc2c1[nH]c1ccc(-c3ccccc3)cc21` (stereo not given), the Potency is 20.9 µM (active).
`Oc1cc(-c2nc(-c3ccccc3)[nH]c2-c2ccncc2)ccc1Cl`: the Potency is 16.6 µM (active).
For `C#C[C@]1(O)CC[C@@H]2[C@@H]3CCC4=CC(=O)CC[C@@H]4[C@H]3CC[C@@]21CC` the value was “inactive”.
Regarding `c1coc(CNc2ncnc3nc[nH]c23)c1`, the Potency entry is “inactive”.
The figure for `CC(=O)NCC(=O)N1[C@H]2CC[C@H]1c1cc(Nc3ncc(C(F)(F)F)c(NC4CCC4)n3)ccc12` is 5.9 µM (active); for `CC(=O)OCC(=O)[C@@]1(O)CC[C@H]2[C@@H]3CCC4=CC(=O)CC[C@]4(C)[C@@H]3C(=O)C[C@@]21C` it is “inactive”; for `CN(C)CCN1C(=O)c2cccc3cc(N)cc(c23)C1=O` it is 18.7 µM (active).
The figure for `CC(C)Oc1ccc(C(=O)N[C@H](CNC(=O)CN(C)C)Cc2ccc(-c3cn4cccc([C@H](C)O)c4n3)cc2)cc1Cl` is 20.9 µM (active).
For `C[C@]12C=CC(=O)N[C@@H]1CC[C@H]1[C@H]3CC[C@@H](C(=O)Nc4cc(C(F)(F)F)ccc4C(F)(F)F)[C@@]3(C)CC[C@@H]12` the value was “inactive”.
With `CC(=O)OC[C@@H]1O[C@@H](n2ccc(=O)[nH]c2=O)[C@H](OC(C)=O)[C@H]1OC(C)=O`, the Potency result is “inactive”.
For `N#CNC(=NCCCCCCOc1ccc(Cl)cc1)Nc1ccncc1` the value was 18.7 µM (active); for `O=C1c2cccc(O)c2C(=O)c2c(O)cc(CO)cc21`, “inactive”.
Take `C[C@@H](NCc1cc2ccccc2[nH]1)c1cccc2ccccc12`: the Potency result is “inactive”.
For `CC(C)N1[N]C(=C2C=c3cc(O)ccc3=N2)c2c(N)ncnc21` the value was 4.18 µM (active); for `CC(C)NC[C@@H](C(=O)N1CCN(c2ncnc3c2[C@H](C)C[C@H]3O)CC1)c1ccc(Cl)cc1`, 18.7 µM (active).
For `N=c1ccn2c(n1)O[C@H]1[C@@H](O)[C@@H](CO)O[C@H]12` the value was 18.7 µM (active); for `Nc1ccn(C[C@@H](CO)OCP(=O)(O)O)c(=O)n1`, “inactive”; for `Cc1cnc(Nc2ccc(CN3CCOCC3)cc2)nc1Nc1cccc(S(=O)(=O)NC(C)(C)C)c1`, 7.43 µM (active).
For `Nc1ccn(C2CO[C@H](CO)O2)c(=O)n1` (stereo not given in full) the value was “inactive”; for `CCCCCCCCc1ccc(CCC(N)(CO)CO)cc1`, 16.6 µM (active).
Turning to `CCCCC(=O)O[C@]1(C(=O)CO)[C@@H](C)C[C@H]2[C@@H]3CCC4=CC(=O)C=C[C@]4(C)[C@@]3(F)[C@@H](O)C[C@@]21C`, the Potency result was “inactive”.
The figure for `CNC(=O)Nc1ccc(-c2nc(N3CC4CCC(C3)O4)c3cnn(C4CCC5(CC4)OCCO5)c3n2)cc1` is 0.0148 µM (active).
The figure for `O=C(O)c1ccc(Nc2ncc3c(n2)-c2ccc(Cl)cc2C(c2c(F)cccc2F)=NC3)cc1` is 20.9 µM (active); for `CC(N[C@H]1CCCC[C@H]1NC(=O)c1ccc(Cl)cc1)c1cccc2ccccc12` (stereo not given in full) it is “inactive”; for `CN1C(C(=O)Nc2ccccn2)=C(O)c2sc(Cl)cc2S1(=O)=O` it is 4.18 µM (active).
For `CCNC(=O)c1cc2c(-c3cc(OCCN4CCCC4)c(Cl)cc3Cl)nc(N)nc2s1` the value was 1.05 µM (active); for `COc1cc(OC)c(C=CS(=O)(=O)Cc2ccc(OC)c(NCC(=O)O)c2)c(OC)c1`, 0.526 µM (active).
For `COc1cc(C(=O)NC2CCN(C)CC2)ccc1Nc1ncc2c(n1)N(C1CCCC1)CCC(=O)N2C(C)C`, the Potency is 18.7 µM (active).
For `Cn1cc(C2=C(c3c4n(c5ccccc35)CCC(CN)C4)C(=O)NC2=O)c2ccccc21` (stereo not given) the value was 16.6 µM (active); for `Oc1cc2c(cc1O)C1c3ccc(O)c(O)c3OCC1(O)C2` (stereo not given), “inactive”.
The figure for `O=C1NC(=O)C(=Cc2ccc3nccc(-c4ccncc4)c3c2)S1` is 0.418 µM (active).
The figure for `Cn1cnc(=N)c2[nH]cnc21` is 0.235 µM (active); for `CC(C=CC(=O)NO)=C[C@@H](C)C(=O)c1ccc(N(C)C)cc1` it is 0.209 µM (active); for `CC(=O)O[C@H]1C[C@@H]2CC[C@H]3[C@H]4C[C@H]([N+]5(C)CCCCC5)[C@@H](OC(C)=O)[C@@]4(C)CC[C@@H]3[C@@]2(C)C[C@H]1N1CCCCC1` it is “inactive”.
In the case of `Nc1cccc2c1C(=O)N(C1CCC(=O)NC1=O)C2=O` (stereo not given), the Potency result was “inactive”.
Consider `COc1cc(CCc2cc(NC(=O)c3ccc(N4C[C@@H](C)N[C@@H](C)C4)cc3)n[nH]2)cc(OC)c1`, for which the Potency was 20.9 µM (active).
The figure for `C=Cc1c(C)c2cc3nc(cc4[nH]c(cc5nc(cc1[nH]2)C(C)=C5CCC(=O)O)c(CCC(=O)OC)c4C)[C@@]1(C)C3=CC=C(C(=O)OC)[C@H]1C(=O)OC` is 0.296 µM (active); for `Cc1onc(-c2ccccc2)c1C(=O)N[C@@H]1C(=O)N2[C@@H](C(=O)O)C(C)(C)S[C@@H]12` it is “inactive”.
For `COc1cc(OC)cc(-c2ccc3ncc4ccc(=O)n(-c5ccc(N6CCNCC6)c(C(F)(F)F)c5)c4c3c2)c1` the value was 11.8 µM (active).
